HP1b binding inh: HTS for Inhibitors of HP1-beta Chromodomain Interactions with Methylated Histone Tails; Chromobox protein homolog 1 (Homo sapiens), P83916; AlphaScreen HP1-beta / biotin-H3K9me3 peptide binding; Potency, µM (titrated, usually from 114 µM), without a hit: at the top dose activity change, negative = inhibition, actives largely listed as inhibitors; actives 0.56% (n = 390,000); AID 540317, 2011; also: potency is read from the fitted curve at half-maximal effect; nearly all actives have a fitted effect of over 70% in size
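Compound inhibition of the preformed complex between 50 nM HP1-beta and 50 nM biotinylated H3K9me3 peptide was read by AlphaScreen. Buffer was PBS pH 7.4 with 0.01% Tween-20. Incubations ran 30 min at room temperature, with 10 ug/mL donor/acceptor beads.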
CtBP-E1A blk: qHTS Assay for Inhibitors of the CtBP/E1A Interaction. CtBP / adenovirus E1A interaction (AlphaScreen). AlphaScreen GST-E1A/His-CtBP binding, 1536-well; stronger effect = lower value. activity change, % (no concentration beside the values). actives 0.49% (n = 340,000); in the data active = activity change below about -65%; inconclusive = mostly about -30% to -63%; also: % is scaled to controls: 0 for no effect and ±100 for the full control effect
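Steps: dispense buffer (Tris pH 8.0, NaCl 300 mM, TCEP 1 mM, BSA, Tween 20); add 5X protein mix (GST-E1A, His-CtBP, 125 nM each); pin 23 nL compound; 2 h at 37 °C, dark; add 5X beads (50 ug/mL); 1 h; read.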
JMJD2A Tudor inh: qHTS Assay for Inhibitors of JMJD2A-Tudor Domain; AlphaScreen JMJD2A-Tudor / H3K4me3 peptide binding; Potency, µM (series often up to 114 µM), inactives show at the highest dose activity change, negative = inhibition, hits mostly inhibitors; actives 4.4% (n = 390,000); also: potency is read from the fitted curve at half-maximal effect; % is scaled to controls: 0 for no effect and ±100 for the full control effect; nearly all actives have a fitted effect of over 50% in size
G9a block: qHTS Assay for Inhibitors of Histone Lysine Methyltransferase G9a. Histone-lysine N-methyltransferase EHMT2 (Homo sapiens), Q96KQ7. Potency, µM (highest dose often 102 µM), for the others: at the highest dose activity, negative = inhibition, hits mostly inhibitors. G9a H3K9 monomethylation, AlphaScreen, 2 h. actives 8.8% (n = 350,000); also: potency is read from the fitted curve at half-maximal effect; % is scaled to controls: 0 for no effect and ±100 for the full control effect; nearly all actives have a fitted effect of over 75% in size
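Enzyme 20 nM + cpd, 15 min RT; add b-H3K9 pep 500 nM / SAM 20 uM; 2 h RT; anti-H3K9me1 Ab 0.5 ug/mL + SA donor / anti-rabbit acceptor beads 20 ug/mL each, 10 min; AlphaScreen read.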
Six1-Eya2 inh: qHTS Assay for Inhibitors of the Six1/Eya2 Interaction; Homeobox protein SIX1 (Homo sapiens) + Protein phosphatase EYA2 (Homo sapiens), …; AlphaScreen GST-Six1/His-Eya2 binding, biochemical; stronger effect = lower value; activity change, % (test concentration not listed); actives 0.56% (n = 360,000); in the data active = activity change below about -65%; inconclusive = mostly about -30% to -63%; also: % is scaled to controls: 0 for no effect and ±100 for the full control effect
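Six1/Eya2 binding was read as AlphaScreen signal after compounds were pinned into GST-Six1 plus His-tagged Eya2 (5X stock 250/500 nM) in pH 8.0 Tris/NaCl/TCEP buffer, beads added, then incubated 1 h, 37 C, dark.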
BAZ2B inh: qHTS Assay for Inhibitors of BAZ2B; Bromodomain adjacent to zinc finger domain protein 2B (Homo sapiens), Q9UIF8; AlphaScreen BAZ2B-H3K14Ac peptide displacement; Potency, µM (series often up to 114 µM), for inactives: at the top dose activity change, negative = inhibition, most hits filed as inhibitors; actives 4.4% (n = 360,000); AID 504333, 2011; also: potency is read from the fitted curve at half-maximal effect; % is scaled to controls: 0 for no effect and ±100 for the full control effect; nearly all actives have a fitted effect of over 60% in size
Target sequence (Q9UIF8 whole entry, looked up, the tested form may be a part): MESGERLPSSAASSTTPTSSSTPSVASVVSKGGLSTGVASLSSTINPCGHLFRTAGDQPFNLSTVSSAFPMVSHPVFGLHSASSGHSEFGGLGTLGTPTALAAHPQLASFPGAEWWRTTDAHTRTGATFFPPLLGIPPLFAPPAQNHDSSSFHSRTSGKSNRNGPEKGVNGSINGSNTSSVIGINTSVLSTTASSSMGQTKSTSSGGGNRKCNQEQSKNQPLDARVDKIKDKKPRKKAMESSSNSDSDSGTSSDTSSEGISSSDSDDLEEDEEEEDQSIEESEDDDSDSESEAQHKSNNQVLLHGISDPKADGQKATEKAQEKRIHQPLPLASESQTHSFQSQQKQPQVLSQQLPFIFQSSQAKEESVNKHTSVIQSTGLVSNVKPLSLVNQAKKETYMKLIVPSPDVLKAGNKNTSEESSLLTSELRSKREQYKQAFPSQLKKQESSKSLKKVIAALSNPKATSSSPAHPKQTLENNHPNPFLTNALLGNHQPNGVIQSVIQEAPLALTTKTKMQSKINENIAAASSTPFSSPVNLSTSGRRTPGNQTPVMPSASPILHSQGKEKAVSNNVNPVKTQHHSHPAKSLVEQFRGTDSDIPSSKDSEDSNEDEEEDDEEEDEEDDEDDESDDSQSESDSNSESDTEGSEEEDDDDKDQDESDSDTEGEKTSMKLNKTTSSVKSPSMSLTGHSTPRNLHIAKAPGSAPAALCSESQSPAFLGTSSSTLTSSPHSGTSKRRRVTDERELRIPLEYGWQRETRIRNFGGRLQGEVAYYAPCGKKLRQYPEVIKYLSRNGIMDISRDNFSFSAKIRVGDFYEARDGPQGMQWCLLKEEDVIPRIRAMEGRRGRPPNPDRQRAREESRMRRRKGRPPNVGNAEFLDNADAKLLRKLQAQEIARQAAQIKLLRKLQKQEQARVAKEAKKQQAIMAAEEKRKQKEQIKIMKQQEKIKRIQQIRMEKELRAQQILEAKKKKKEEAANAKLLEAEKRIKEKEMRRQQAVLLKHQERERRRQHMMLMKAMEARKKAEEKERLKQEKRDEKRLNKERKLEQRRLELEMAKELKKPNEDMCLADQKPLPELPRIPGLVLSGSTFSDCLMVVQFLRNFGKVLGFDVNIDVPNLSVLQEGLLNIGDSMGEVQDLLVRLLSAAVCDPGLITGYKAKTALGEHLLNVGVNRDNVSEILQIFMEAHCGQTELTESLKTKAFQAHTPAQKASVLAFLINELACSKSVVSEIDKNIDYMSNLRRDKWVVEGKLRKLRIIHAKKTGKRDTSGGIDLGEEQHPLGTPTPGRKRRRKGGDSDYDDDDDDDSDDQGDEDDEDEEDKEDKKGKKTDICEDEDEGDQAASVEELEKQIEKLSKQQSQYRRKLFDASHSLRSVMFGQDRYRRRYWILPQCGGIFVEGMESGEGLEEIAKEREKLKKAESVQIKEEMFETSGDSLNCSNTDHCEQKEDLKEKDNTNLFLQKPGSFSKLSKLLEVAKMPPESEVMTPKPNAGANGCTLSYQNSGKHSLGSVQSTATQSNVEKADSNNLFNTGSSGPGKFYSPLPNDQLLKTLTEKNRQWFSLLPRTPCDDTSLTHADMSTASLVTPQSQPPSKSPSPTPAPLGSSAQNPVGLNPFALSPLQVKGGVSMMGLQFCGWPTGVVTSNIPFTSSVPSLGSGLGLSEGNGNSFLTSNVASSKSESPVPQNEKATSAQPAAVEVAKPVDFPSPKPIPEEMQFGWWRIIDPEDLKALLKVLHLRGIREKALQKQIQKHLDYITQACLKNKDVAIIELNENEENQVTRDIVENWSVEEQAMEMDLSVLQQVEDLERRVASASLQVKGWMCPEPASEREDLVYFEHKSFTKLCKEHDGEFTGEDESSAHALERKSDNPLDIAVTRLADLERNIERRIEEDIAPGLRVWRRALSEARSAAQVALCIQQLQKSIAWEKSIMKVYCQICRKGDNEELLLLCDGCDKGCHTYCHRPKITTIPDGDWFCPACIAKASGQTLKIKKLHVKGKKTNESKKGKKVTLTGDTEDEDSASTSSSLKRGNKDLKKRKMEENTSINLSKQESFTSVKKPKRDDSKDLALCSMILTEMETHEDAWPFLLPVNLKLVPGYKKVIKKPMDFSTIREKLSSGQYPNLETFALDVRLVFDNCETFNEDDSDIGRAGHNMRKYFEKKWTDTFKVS
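Multi-concentration screen (max 110 uM) measuring displacement of acetylated histone H3 peptide from BAZ2B by AlphaScreen, using 50 nM protein, 50 nM peptide and 10 ug/mL streptavidin donor plus Ni-chelate acceptor beads.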
Starred values were filed as active, the others as inactive; [ ] = another dose, or the depositor's remark. Rows were chosen to be rich in hits. Some 10% of all compounds tested hit in one or more screens of this group. Unless noted, calls follow the shape of the dose curve; as a rule, active = well fitted inhibition curve with a large enough effect; inconclusive = small, poorly fitted or top-dose-only effect; inactive = no such curve, though single readings can be large or run the other way.

Screening O=S(=O)(O)Sc1ccccc1 returned CtBP-E1A blk -26.3 and Six1-Eya2 inh 6.1.
For O=C(Nc1ccccc1N1CCCC1)C1CCN(S(=O)(=O)c2ccccc2)CC1 the results were HP1b binding inh -7.6%, CtBP-E1A blk -1.4, JMJD2A Tudor inh inconclusive, G9a block 50.1µM*, Six1-Eya2 inh -9.7 and BAZ2B inh -38.5%.
For O=C(CN1CCC2(CC1)OCCO2)c1ccc2cc[nH]c2c1 the results were HP1b binding inh 9.7%, CtBP-E1A blk -15.4, JMJD2A Tudor inh -8.2%, G9a block inconclusive, Six1-Eya2 inh -1.9 and BAZ2B inh 10.9%.
`Cc1cc(Nc2ccccc2)n(-c2ccc(Br)cc2)n1` gave HP1b binding inh 16.6%, CtBP-E1A blk 8.8, JMJD2A Tudor inh 6.3%, G9a block 50.1µM*, Six1-Eya2 inh 12.7 and BAZ2B inh 7.7%.
`Cc1ccc2nc(N3CC(=O)Nc4ccccc43)nc(-c3ccccc3)c2c1` gave HP1b binding inh 14.7%[57 µM], CtBP-E1A blk 2.3, JMJD2A Tudor inh -12.9%, G9a block 2.4%[59 µM], Six1-Eya2 inh 2.9 and BAZ2B inh -4.8%.
C=C1CCN(c2ccc(C(=O)NCc3ccccc3)cc2[N+](=O)[O-])CC1 was read as HP1b binding inh -5.7%, CtBP-E1A blk -8.7, JMJD2A Tudor inh inconclusive, G9a block 22.4µM*, Six1-Eya2 inh -8.7 and BAZ2B inh inconclusive.
For C=CCn1c(-c2cccc3ccccc23)n[nH]c1=S the results were HP1b binding inh 18.0%, CtBP-E1A blk -4.1, JMJD2A Tudor inh 18.9%, G9a block inconclusive, Six1-Eya2 inh 5.2 and BAZ2B inh -33.0%.
For CCn1cc(CN2CCc3c([nH]c4ccccc34)C2c2ccc(F)c(OC)c2)c(C)n1 (stereo unspecified) the results were HP1b binding inh inconclusive, CtBP-E1A blk -3.5, JMJD2A Tudor inh inconclusive, G9a block 44.7µM*, Six1-Eya2 inh -17.0 and BAZ2B inh 22.4µM*.
CC(C)C1Oc2cc3oc(=O)ccc3cc2C1=O (stereo unspecified) was read as HP1b binding inh 32.7%, CtBP-E1A blk -1.1, JMJD2A Tudor inh 0.7%, G9a block 79.4µM*, Six1-Eya2 inh -5.9 and BAZ2B inh -12.4%.
For Cc1nc(NC(=O)c2ccccc2)sc1-c1csc(Nc2ccc(C(=O)O)cc2)n1 the results were HP1b binding inh 39.8µM*, CtBP-E1A blk -2.7, JMJD2A Tudor inh 22.4µM*, Six1-Eya2 inh 5.3 and BAZ2B inh 10µM*.
Cc1ccc([N+](=O)[O-])c2cccnc12 was read as HP1b binding inh 7.0%, CtBP-E1A blk -2.6, JMJD2A Tudor inh -17.4%, Six1-Eya2 inh -9.7 and BAZ2B inh -13.0%.
For Cc1cccc(C)c1-n1c(=O)n(Cc2ccccc2)c(=O)c2[nH]cnc21 the results were HP1b binding inh 19.4%, CtBP-E1A blk 6.6, JMJD2A Tudor inh -7.6%, G9a block -2.2%, Six1-Eya2 inh -1.4 and BAZ2B inh 2.5%.
O=C(CN1CCc2ccccc21)NCc1ccccc1Cl was read as HP1b binding inh -8.6%, CtBP-E1A blk -17.3, JMJD2A Tudor inh inconclusive, G9a block 70.8µM*, Six1-Eya2 inh -2.8 and BAZ2B inh -37.3%.
`Cc1noc(C)c1C(=O)N1CCC2(CC1)CCN(c1ccccn1)CC2` gave G9a block 1.0%[12.7 µM].
Cc1csc(Nc2ccccc2)n1 was read as HP1b binding inh -9.6%, CtBP-E1A blk -9.0, JMJD2A Tudor inh -18.6%, G9a block inconclusive, Six1-Eya2 inh 7.4 and BAZ2B inh inconclusive.
`COc1ccc(S(=O)(=O)n2nc(OC(=O)c3c(-c4ccccc4Cl)noc3C)cc2N)cc1` gave HP1b binding inh 35.4%, CtBP-E1A blk inconclusive, JMJD2A Tudor inh -18.8%, G9a block inconclusive, Six1-Eya2 inh -72.4* and BAZ2B inh -38.4%.
COc1ccc(-c2nc(CN3CCN(Cc4ccccc4)CC3)c(C)o2)cc1 was read as HP1b binding inh 1.0%, CtBP-E1A blk -12.6, JMJD2A Tudor inh -33.2%, Six1-Eya2 inh -7.4 and BAZ2B inh inconclusive.
Screening CCOc1ccc(S(=O)(=O)Nc2cccc(C(=O)N3CC(C)OC(C)C3)c2)cc1 (stereo unspecified) returned HP1b binding inh 12.8%, CtBP-E1A blk 1.4, JMJD2A Tudor inh -11.0%, G9a block 0.8%, Six1-Eya2 inh 7.8 and BAZ2B inh -0.4%.
O=C(Nc1cccc(F)c1)/C(=C\c1cccnc1)NC(=O)c1ccco1 was read as HP1b binding inh 33.4%, CtBP-E1A blk 2.4, JMJD2A Tudor inh 2.0%, G9a block -2.3%, Six1-Eya2 inh 2.9 and BAZ2B inh -9.0%.
O=C(Nc1ncc(Cc2ccccc2)s1)C1CCN(C(=O)c2ccco2)CC1 was read as HP1b binding inh 30.3% and JMJD2A Tudor inh -19.9%.
Screening COc1ccc(-n2nc3ccc(NC(=O)c4cccc(OCCC(C)C)c4)cc3n2)cc1 returned HP1b binding inh 70.3%, JMJD2A Tudor inh -7.8%, G9a block 21.0%[59 µM] and BAZ2B inh 14.7%.
`COc1ccccc1N(CC(O)CN1CCOCC1)S(=O)(=O)c1ccccc1` (stereo unspecified) gave HP1b binding inh -1.5%, CtBP-E1A blk 43.0, JMJD2A Tudor inh -15.2%, G9a block 50.1µM*, Six1-Eya2 inh 13.3 and BAZ2B inh -9.3%.
`Cc1ccc(C)c(N2CCN(C(=O)c3cc(S(=O)(=O)N4CCCCC4)cn3C)CC2)c1` gave HP1b binding inh -1.9%[57 µM], JMJD2A Tudor inh inconclusive, G9a block -29.6%[59 µM] and BAZ2B inh -30.0%.
Screening Nc1nc(C2C(=O)CCCC2=O)cs1 returned HP1b binding inh 5.1%, CtBP-E1A blk inconclusive, JMJD2A Tudor inh 10µM*, G9a block -2.3%[12.7 µM], Six1-Eya2 inh -21.5 and BAZ2B inh 44.7µM*.
COC(=O)c1cc(OC)c(OC)c(OC)c1[N+](=O)[O-] was read as HP1b binding inh 19.9%, CtBP-E1A blk 6.7, JMJD2A Tudor inh -4.9%, G9a block inconclusive, Six1-Eya2 inh 0.3 and BAZ2B inh 1.5%.

High-throughput results deposited in PubChem BioAssay by National Center for Advancing Translational Sciences (NCATS).
